# Some of the results follow. Activity calls are given as the source filed them.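 How the source made its calls, unless noted: active means inhibition reaching about 45% at 4 µM in either replicate (limit read from the data); inactive means the rest.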
# Columns and labels:
# [1] = lowers stimulated NF-kB luciferase signal in Jurkat – cell-based, luminescence, single concentration, T-cell NF-kB inhibitor project, confirmation (AID 435020); conditions: PMA/ionomycin-induced, 16 h, at 4 µM, stronger effect = higher value;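 further: plate controls were PMA/ionomycin stimulated DMSO wells for no effect and unstimulated DMSO wells for full effect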
# [2] = PPC-1 cell viability loss – ATP content luminescence, cytotoxicity control for TRAIL apoptosis potentiator project, confirmation (AID 1447;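 active means reconfirmed compounds whose average cytotoxicity reaches 50% or more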;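 further: 0% = DMSO-treated cells and 100% = wells holding medium but no cells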); conditions: PPC-1 viability, ATPlite luminescence, overnight; at 5 µM; stronger effect = higher value
# [3] = target: Sentrin-specific protease 8 (Homo sapiens) (UniProt Q96LD8); assay: human SENP8 peptidase blockers, hit retest – biochemical, luminescence, single concentration, confirmation (AID 488912;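 active means mean inhibition across replicates above about 50%, limit read from the data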); conditions: Recombinant SENP8, Z-RLRGG-aminoluciferin luminescence, 60 min; at 12.5 µM; stronger effect = higher value
# Sequence of Sentrin-specific protease 8 (Homo sapiens) (Q96LD8 whole entry, looked up, the tested form may be a part): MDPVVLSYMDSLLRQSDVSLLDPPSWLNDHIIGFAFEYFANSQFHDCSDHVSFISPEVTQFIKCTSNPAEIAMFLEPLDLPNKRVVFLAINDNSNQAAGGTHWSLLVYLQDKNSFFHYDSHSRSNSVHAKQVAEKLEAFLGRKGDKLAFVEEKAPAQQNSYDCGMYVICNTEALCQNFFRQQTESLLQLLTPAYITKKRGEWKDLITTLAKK
# [4] = target: Sentrin-specific protease 6 (Homo sapiens) (UniProt Q9GZR1); assay: inhibition of human SENP6 catalytic domain – biochemical, luminescence, single concentration, confirmation (AID 488915;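 active means mean inhibition above about 50% in the one-dose retest, limit read from the data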); conditions: recombinant SENP6, Z-RLRGG-aminoluciferin luminescence; at 12.5 µM; stronger effect = higher value
# Sequence of Sentrin-specific protease 6 (Homo sapiens) (Q9GZR1 628-1112 limits assumed): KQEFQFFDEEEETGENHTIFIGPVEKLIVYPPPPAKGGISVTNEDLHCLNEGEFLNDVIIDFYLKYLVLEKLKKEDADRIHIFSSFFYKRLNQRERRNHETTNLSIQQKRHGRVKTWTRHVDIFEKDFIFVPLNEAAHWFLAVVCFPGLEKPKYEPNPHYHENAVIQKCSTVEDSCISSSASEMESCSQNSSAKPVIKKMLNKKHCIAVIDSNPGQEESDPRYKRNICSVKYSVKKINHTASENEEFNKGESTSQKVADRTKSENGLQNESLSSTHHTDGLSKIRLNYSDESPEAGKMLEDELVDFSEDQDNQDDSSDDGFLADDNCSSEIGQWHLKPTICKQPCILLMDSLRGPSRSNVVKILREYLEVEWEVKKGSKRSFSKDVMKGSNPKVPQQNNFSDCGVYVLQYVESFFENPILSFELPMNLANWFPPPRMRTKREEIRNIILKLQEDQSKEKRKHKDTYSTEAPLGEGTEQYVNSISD
# [5] = target: Sentrin-specific protease 7 (Homo sapiens) (UniProt Q9BQF6); assay: human SENP7 peptidase blockers, hit retest – biochemical, luminescence, single concentration, confirmation (AID 488917;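 active means mean inhibition above about 50% in the one-dose retest, limit read from the data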); conditions: recombinant SENP7, Z-RLRGG-aminoluciferin luminescence, 40 min; at 12.5 µM; stronger effect = higher value
# Sequence of Sentrin-specific protease 7 (Homo sapiens) (Q9BQF6 706-1050 limits assumed): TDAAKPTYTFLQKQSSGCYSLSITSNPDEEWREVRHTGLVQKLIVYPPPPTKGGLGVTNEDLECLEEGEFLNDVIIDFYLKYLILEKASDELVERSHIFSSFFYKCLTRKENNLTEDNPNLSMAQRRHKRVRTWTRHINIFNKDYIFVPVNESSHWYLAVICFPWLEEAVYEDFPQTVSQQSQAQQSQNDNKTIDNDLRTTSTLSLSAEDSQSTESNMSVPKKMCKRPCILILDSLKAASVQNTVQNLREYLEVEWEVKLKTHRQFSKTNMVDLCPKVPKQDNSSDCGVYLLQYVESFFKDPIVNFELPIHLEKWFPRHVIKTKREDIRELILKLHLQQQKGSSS
# Caspase-3 (Homo sapiens) = Caspase-3 (Homo sapiens) (UniProt P42574); assay: human caspase-3 activity blockade, out-of-family – biochemical, single concentration, selectivity assay for SENP inhibitor project, confirmation (AID 488918;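 active means mean inhibition above about 50%, limit read from the data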;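 further: plate controls were enzyme with DMSO for no effect and wells without caspase-3 for full effect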); conditions: purified caspase-3, Z-DEVD-aminoluciferin luminescence, 60 min; at 12.5 µM; stronger effect = higher value
# Sequence of Caspase-3 (Homo sapiens) (P42574 28-227 limits assumed): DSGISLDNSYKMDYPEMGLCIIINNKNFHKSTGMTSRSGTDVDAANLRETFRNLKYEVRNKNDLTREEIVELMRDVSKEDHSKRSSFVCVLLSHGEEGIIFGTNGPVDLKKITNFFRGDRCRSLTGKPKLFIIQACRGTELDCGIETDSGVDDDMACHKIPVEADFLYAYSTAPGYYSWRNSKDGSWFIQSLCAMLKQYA
# [6] = Ultra-Glo luciferase signal interference – biochemical, single concentration, SENP8 reaction pre-completed, artefact control for SENP inhibitor project, confirmation (AID 488919;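 active means mean inhibition above about 50% when retested at one dose, limit read from the data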;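 further: plate controls were DMSO wells with completed reaction for no effect and substrate without enzyme for full effect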); conditions: Pre-incubated SENP8/Z-RLRGG-aminoluciferin, luciferase luminescence interference; at 12.5 µM; stronger effect = higher value
# [7] = target: Tumor necrosis factor receptor superfamily member 10B (Homo sapiens) (UniProt O14763); assay: viability loss of caspase-8 NB7 cells with TRAIL – with/without TRAIL, luminescence panel, confirmation (AID 651596; in the data active means activity above about 50%); conditions: NB7 neuroblastoma + caspase-8, TRAIL sensitization, NB7 Caspase-8, with TRAIL, mean of runs, at 10 µM, stronger effect = higher value
# Sequence of Tumor necrosis factor receptor superfamily member 10B (Homo sapiens) (O14763 whole entry, looked up): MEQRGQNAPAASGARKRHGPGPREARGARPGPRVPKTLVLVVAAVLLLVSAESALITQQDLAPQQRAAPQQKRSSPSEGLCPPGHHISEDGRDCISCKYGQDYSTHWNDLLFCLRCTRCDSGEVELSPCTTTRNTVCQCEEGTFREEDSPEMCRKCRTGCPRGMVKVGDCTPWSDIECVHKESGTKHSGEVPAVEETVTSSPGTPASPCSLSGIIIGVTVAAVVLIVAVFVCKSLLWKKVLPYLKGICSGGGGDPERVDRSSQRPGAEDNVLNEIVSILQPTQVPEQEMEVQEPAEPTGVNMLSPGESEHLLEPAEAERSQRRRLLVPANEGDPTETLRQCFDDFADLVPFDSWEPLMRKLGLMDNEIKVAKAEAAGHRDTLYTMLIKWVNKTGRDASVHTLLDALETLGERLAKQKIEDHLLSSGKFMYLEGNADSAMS
# [8] = as above; conditions: NB7 neuroblastoma + caspase-8, without TRAIL, NB7 Caspase-8, without TRAIL, mean of runs, at 10 µM
smiles,measurement,setting,value
CCCOC(=O)c1[nH]c2c(c1C)C(=O)CC(c1cccs1)C2 (centres undefined),inhibition,[1],52.4% (active)
CCOc1cccc(/C=C/c2ccc3ccccc3n2)c1OC(C)=O,inhibition,[1],-131% (inactive)
Cc1ccccc1Nc1nc(N)nc(CSc2ccccc2)n1,inhibition,[1],-82.8% (inactive)
O=C(Nc1ccccc1Cl)/C(Cl)=C(\Cl)S(=O)c1ccccc1 (centres undefined),inhibition,[1],59.8% (active)
Oc1cccc(/C=N/Nc2ccc(Cl)nn2)c1O,inhibition,[1],0.85% (inactive)
COc1ccc(CC(=O)Nc2nc(-c3ccc(F)c(F)c3)cs2)cc1OC,inhibition,[1],58.5% (active)
Cc1cccc(-n2c(C)cc(/C=N\NC(=O)c3cccs3)c2C)c1,inhibition,[1],6.7% (inactive)
COc1ccc(C(=O)Nc2ccccc2C(=O)N/N=C/c2ccc(O)c(OC)c2)cc1,cytotoxicity,[2],96.5% (active)
same,inhibition,[3],97.3% (active)
same,inhibition,[4],98.5% (active)
same,inhibition,[5],102% (active)
same,inhibition,Caspase-3 (Homo sapiens),98.4% (active)
same,inhibition,[6],83.7% (active)
CC(=O)c1sc(NC(=O)c2ccc(C)cc2)nc1C,cytotoxicity,[2],52.3% (active)
same,inhibition,[3],-24.9% (inactive)
same,inhibition,[4],-17.1% (inactive)
same,inhibition,[5],3.1% (inactive)
same,inhibition,Caspase-3 (Homo sapiens),6% (inactive)
same,inhibition,[6],-5.6% (inactive)
same,activity,[7],68.5%
same,activity,[8],68.1%
COc1ccccc1NC(=O)C1=C(C)Nc2nc3ccccc3n2C1c1cccs1 (centres undefined),inhibition,[1],42.7% (inactive)
Cn1c(-c2ccc(F)cc2)cc2onc(-c3ccccc3Cl)c2c1=O,inhibition,[1],-96.3% (inactive)
O=C(Oc1ccc(-c2nc(-c3ccccn3)no2)cc1)c1ccccc1,cytotoxicity,[2],44.9% (inactive)
same,inhibition,[3],4.5% (inactive)
same,inhibition,[4],23.1% (inactive)
same,inhibition,[5],2.6% (inactive)
same,inhibition,Caspase-3 (Homo sapiens),14.5% (inactive)
same,inhibition,[6],2.6% (inactive)
O=C(NCC#CCSc1nnc(-c2cccc3ccccc23)o1)c1cccs1,inhibition,[1],62.8% (active)
CC(=O)c1ccc(Oc2cc(C)nc(-n3nc(C)cc3C)n2)cc1,inhibition,[1],58.9% (active)
Cc1ccc2nc(-c3ccncc3)cc(C(=O)Nc3ccc(OC(F)F)cc3)c2c1,inhibition,[1],28.2% (inactive)
CCCOc1ccccc1C1CC(=O)Nc2cc3c(cc21)OCO3 (centres undefined),inhibition,[1],62% (active)
CCOc1ccc2[nH]c3nc(SCC(=O)NC4CCCC4)nnc3c2c1,inhibition,[1],14.2% (inactive)
Cc1c(/C=N\NC(=O)c2cc3ccccc3o2)c2ccccc2n1C,inhibition,[1],-0.3% (inactive)
COc1ccc(-c2csc(-c3cccs3)n2)cc1OC,inhibition,[1],-54.3% (inactive)
CC(C)c1ccc(NC(=O)NC2CCCCC2)cc1,inhibition,[1],-175% (inactive)
C=CCn1c(SCc2c(C)noc2C)nc2sc3c(c2c1=O)CCC(C)C3 (centres undefined),inhibition,[1],27.9% (inactive)
Cn1nccc1C(=O)NC1CCCc2c1cnn2-c1ccc(F)cc1F (centres undefined),inhibition,[1],76.3% (active)
Cc1cc(=O)oc2cc(OCC3CC(c4ccccc4Cl)=NO3)ccc12 (centres undefined),inhibition,[1],54.6% (active)
CC[C@]1(O)CC2CN(CCc3c([nH]c4ccccc34)[C@@](C(=O)OC)(c3cc4c(cc3OC)N(C=O)[C@H]3[C@@](O)(C(=O)OC)[C@H](OC(C)=O)[C@]5(CC)C=CCN6CC[C@]43[C@@H]65)C2)C1 (some centres undefined),inhibition,[1],62.8% (active)
COc1ccc(-c2csc(Nc3ccccn3)n2)cc1,inhibition,[1],16.1% (inactive)
Cc1cccc(NS(=O)(=O)c2ccc(-c3cnc(C4CC4)o3)cc2)c1,inhibition,[1],53.5% (active)
CCOc1ccccc1NC(=O)Cn1nnc(C(=O)NCc2cccs2)c1N,inhibition,[1],51.6% (active)
COc1cc(C(=O)NN(CCC#N)C2=NS(=O)(=O)c3ccccc32)cc(OC)c1OC,inhibition,[1],-119% (inactive)
CSc1nc(N(C)NC(=O)c2cccc(C)c2)c2ccccc2n1,inhibition,[1],57.2% (active)
COc1cc2c(cc1OC)CN(C(=O)c1cc(=O)c3ccccc3o1)CC2,inhibition,[1],21.4% (inactive)
COc1ccccc1C1C2=C(COC2=O)Nc2cc3c(cc21)OCO3 (centres undefined),inhibition,[1],23.4% (inactive)
CC(C)CC(=O)N/C(N)=N/c1nc2ccccc2s1,inhibition,[1],-131% (inactive)
